# Active and inactive are the calls of the source.
# Columns and labels:
# [1] = test system: Human papillomavirus type 1a protein E7 (residues 44-93); assay: small molecules binding HPV E7 44-93 – biochemical, small-molecule microarray, residues 44-93, 635 nm fluorescence, primary screen (AID 1108); conditions: fluorescence 635 nm, higher = more signal;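 also: E7 fragment applied at 1 µg/mL in TBST for 1 h at 4 C; score combines spot fluorescence with its signal to noise ratio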
# [2] = hepatitis C replication reporter changes, two-sided – Huh7 cells, luciferase reporter, HCV replication inhibitor project, primary screen (AID 1109); conditions: Huh7 HCV replicon luciferase reporter, 48 h; higher = more signal;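 also: huh7 hepatoma cells harbouring a luciferase neomycin HCV replicon reporter; luciferase luminescence as measure of HCV replicon replication; test concentration not given here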
# [3] = biological target: Left-right determination factor 2 (Homo sapiens) (UniProt O00292); assay: small molecules binding LEFTY2 protein – biochemical, small-molecule microarray, 635 nm fluorescence scan, primary screen (AID 1110); conditions: higher = more signal
# Chain of Left-right determination factor 2 (Homo sapiens) (O00292 whole entry, looked up): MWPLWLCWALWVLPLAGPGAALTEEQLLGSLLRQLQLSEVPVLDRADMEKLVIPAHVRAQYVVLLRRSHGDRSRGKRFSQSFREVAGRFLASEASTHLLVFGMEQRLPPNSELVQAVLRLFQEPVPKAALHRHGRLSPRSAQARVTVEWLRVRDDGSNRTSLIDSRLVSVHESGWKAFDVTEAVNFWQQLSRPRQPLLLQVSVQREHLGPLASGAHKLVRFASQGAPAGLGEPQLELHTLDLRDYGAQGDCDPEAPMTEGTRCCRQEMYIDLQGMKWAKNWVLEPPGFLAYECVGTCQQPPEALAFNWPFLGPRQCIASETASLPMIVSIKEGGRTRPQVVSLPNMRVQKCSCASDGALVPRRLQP
# [4] = biological target: Calmodulin-1 (Homo sapiens) (UniProt P0DP23); assay: small molecules binding calmodulin-1 with EGTA – biochemical, small-molecule microarray, Cy5-labelled CALM1, profiling panel (AID 1111); conditions: Cy5-CALM1 binding fluorescence, higher = more signal;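 also: labelled calmodulin applied in Tris saline Tween buffer holding calcium plus EGTA and DTT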
# [5] = biological target: Calmodulin-1 (Homo sapiens) (UniProt P0DP23); assay: small molecules binding Ca-loaded calmodulin-1 – biochemical, small-molecule microarray, Cy5-labelled CALM1, plus calcium, artefact control for SMM control-protein annotation, profiling panel (AID 1112); conditions: Cy5-CALM1 binding fluorescence, higher = more signal;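 also: score merges spot fluorescence with signal to noise from triplicate slides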
# [6] = probe aWnt5a binding to arrayed compounds – biochemical, biotinylated probe, 635/667 nm fluorescence, primary screen (AID 1113); conditions: small-molecule microarray, higher = more signal;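 also: score merges 667 nm fluorescence intensity with signal-to-noise per printed feature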
# [7] = probe aShh binding to arrayed compounds – biochemical, biotinylated probe, 635/667 nm fluorescence, primary screen (AID 1114); conditions: small-molecule microarray, higher = more signal;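 also: probe is biotin-labelled aShh protein from a stem cell growth factor screen; measures binding of labelled protein to compounds printed on the slide; score merges feature fluorescence at 667 nm with signal-to-noise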
# [8] = probe aNog binding to arrayed compounds – biochemical, biotinylated probe, 635/667 nm fluorescence, primary screen (AID 1115); conditions: small-molecule microarray, higher = more signal;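 also: probe is biotinylated aNog protein used at 0.15 µg/mL for 1 h at 4 C; z-score combines 667 nm fluorescence of each spot with its signal to noise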
# [9] = biological target: Torsin-1A-interacting protein 1 (Homo sapiens) (UniProt Q5JTV8); assay: compound microarray binding of lysate hLAP1 – cell lysate, small-molecule microarray, COS7 lysate, 635/667 nm fluorescence, primary screen (AID 1116); conditions: 635 nm fluorescence, higher = more signal
# Chain of Torsin-1A-interacting protein 1 (Homo sapiens) (Q5JTV8 whole entry, looked up): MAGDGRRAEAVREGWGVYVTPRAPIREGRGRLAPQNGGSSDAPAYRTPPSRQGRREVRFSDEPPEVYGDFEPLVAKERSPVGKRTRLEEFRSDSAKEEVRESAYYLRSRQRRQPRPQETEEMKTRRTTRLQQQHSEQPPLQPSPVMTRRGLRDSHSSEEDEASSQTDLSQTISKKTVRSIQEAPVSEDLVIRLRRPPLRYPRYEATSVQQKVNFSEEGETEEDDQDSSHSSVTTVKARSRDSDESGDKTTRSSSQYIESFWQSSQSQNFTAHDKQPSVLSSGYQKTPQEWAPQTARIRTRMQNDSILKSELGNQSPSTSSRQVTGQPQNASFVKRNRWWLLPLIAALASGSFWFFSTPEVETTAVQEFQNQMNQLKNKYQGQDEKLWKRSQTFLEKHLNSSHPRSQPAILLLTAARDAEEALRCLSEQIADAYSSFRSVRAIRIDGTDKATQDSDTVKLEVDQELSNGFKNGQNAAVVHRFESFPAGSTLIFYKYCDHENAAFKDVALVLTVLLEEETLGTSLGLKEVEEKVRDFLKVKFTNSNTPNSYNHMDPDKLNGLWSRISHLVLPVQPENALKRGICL
# [10] = biological target: Alpha-bungarotoxin (Bungarus multicinctus) (UniProt P60615); assay: compounds binding labelled alpha-BTX control protein – biochemical, small-molecule microarray, Alexa647 label, 635/667 nm fluorescence, artefact control for SMM control protein annotation, profiling panel (AID 1117); conditions: alpha-BTX-A647 binding fluorescence, higher = more signal
# Chain of Alpha-bungarotoxin (Bungarus multicinctus) (P60615 whole entry, looked up): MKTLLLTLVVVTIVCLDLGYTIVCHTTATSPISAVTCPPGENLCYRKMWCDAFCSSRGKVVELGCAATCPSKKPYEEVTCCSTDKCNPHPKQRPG
# Albumin (Bos taurus) = Albumin (Bos taurus) (UniProt P02769); assay: compounds binding labelled BSA control protein – biochemical, small-molecule microarray, Alexa647 label, 635/667 nm fluorescence, artefact control for SMM control protein annotation, profiling panel (AID 1118); conditions: BSA-A647 binding, fluorescence 635 nm, higher = more signal;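 also: score merges 667 nm emission intensity and signal-to-noise per printed compound spot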
# Chain of Albumin (Bos taurus) (P02769 whole entry, looked up): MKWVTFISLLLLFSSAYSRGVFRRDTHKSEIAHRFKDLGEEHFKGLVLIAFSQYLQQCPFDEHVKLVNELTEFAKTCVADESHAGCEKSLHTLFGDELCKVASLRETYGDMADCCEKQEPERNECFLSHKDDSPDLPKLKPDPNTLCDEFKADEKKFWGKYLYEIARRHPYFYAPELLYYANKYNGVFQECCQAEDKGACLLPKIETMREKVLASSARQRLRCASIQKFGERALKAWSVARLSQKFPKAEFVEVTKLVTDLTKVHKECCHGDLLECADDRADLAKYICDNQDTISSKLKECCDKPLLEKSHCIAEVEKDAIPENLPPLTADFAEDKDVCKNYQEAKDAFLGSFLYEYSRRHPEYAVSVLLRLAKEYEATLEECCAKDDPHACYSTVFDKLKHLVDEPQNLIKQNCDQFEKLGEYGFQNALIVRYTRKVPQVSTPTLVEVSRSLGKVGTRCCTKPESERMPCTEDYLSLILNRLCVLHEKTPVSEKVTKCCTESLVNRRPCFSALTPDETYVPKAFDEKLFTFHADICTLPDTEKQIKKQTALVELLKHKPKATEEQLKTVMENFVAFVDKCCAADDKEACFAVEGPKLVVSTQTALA
# [11] = probe aXIP binding to arrayed compounds – biochemical, NeuroSMM set, 635/667 nm fluorescence, primary screen (AID 1119); conditions: small-molecule microarray, higher = more signal, called active from +8 up or from −8 down;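 also: probe is the protein aXip251-270 applied at 1 µg/mL to compound-printed slides; binding of probe to printed compounds measured as 667 nm fluorescence plus signal to noise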
# [12] = probe aNOTCH3 binding on compound microarray – biochemical, small-molecule microarray, 635/667 nm fluorescence, primary screen (AID 1120); conditions: higher = more signal;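 also: probe is a biotin-tagged antibody raised against NOTCH3 rather than NOTCH3 protein; score merges spot fluorescence near 667 nm with spot signal to noise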
# [13] = probe aNOTCH2 binding on compound microarray – biochemical, small-molecule microarray, 635/667 nm fluorescence, primary screen (AID 1121); conditions: higher = more signal;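 also: score merges feature fluorescence read at 667 nm with its signal to noise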
# [14] = biological target: Carbonic anhydrase 2 (Homo sapiens) (UniProt P00918); assay: compounds binding carbonic anhydrase 2 – biochemical, small-molecule microarray, Alexa647-labelled CAII, profiling panel (AID 1122); conditions: CAII-A647 binding fluorescence, higher = more signal
# [15] = COS7 lysate on small-molecule microarray, probe aHis, 635 nm (AID 1123); conditions: COS7 cell lysate, fluorescence, higher = more signal;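 also: z-score combines 667nm fluorescence intensity with signal-to-noise per printed compound spot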
# [16] = probe aLAP1 signal on lysate-treated microarray – cell lysate, small-molecule microarray, COS7 lysate, primary screen (AID 1124); conditions: probe aLAP1, fluorescence, higher = more signal;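 also: lysate comes from COS7 cells expressing LAP1 and is applied at 0.3 µg/mL; score merges spot fluorescence near 667 nm with signal-to-noise over triplicate slides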
# Sam68 (KHDRBS1) = assay: compounds binding KHDRBS1 protein – biochemical, small-molecule microarray, 635 nm fluorescence, primary screen (AID 1125); conditions: higher = more signal;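 also: score merges 667 nm channel intensity with signal to noise over triplicate slides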
# [17] = test system: Chordin-like protein 2 (CHRDL2); assay: compounds binding chordin-like 2 – biochemical, small-molecule microarray, 635 nm fluorescence, primary screen (AID 1126); conditions: fluorescence 635 nm, higher = more signal;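 also: printed compound slides probed with Chrdl2 protein at 4 µg/mL for 1 h at 4 C; score merges 667 nm emission intensity with signal to noise over three replicate slides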
# [18] = biological target: Concanavalin-A (Canavalia ensiformis) (UniProt P02866); assay: compounds binding concanavalin A lectin – biochemical, small-molecule microarray, Alexa647 label, 635 nm, artefact control for SMM control protein annotation, primary screen (AID 1127); conditions: ConA-A647 binding fluorescence, higher = more signal;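 also: z combines 667 nm emission intensity with signal-to-noise across three replicate slides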
# Chain of Concanavalin-A (Canavalia ensiformis) (P02866 whole entry, looked up): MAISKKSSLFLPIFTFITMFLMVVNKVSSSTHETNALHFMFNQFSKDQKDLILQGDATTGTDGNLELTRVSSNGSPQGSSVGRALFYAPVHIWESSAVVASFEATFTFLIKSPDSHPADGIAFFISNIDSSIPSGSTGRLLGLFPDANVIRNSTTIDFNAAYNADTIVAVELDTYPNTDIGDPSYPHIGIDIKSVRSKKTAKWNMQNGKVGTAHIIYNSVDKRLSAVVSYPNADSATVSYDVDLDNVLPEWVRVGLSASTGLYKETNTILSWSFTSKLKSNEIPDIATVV
Structure (SMILES),composite z-score [1],z-score [2],composite z-score [3],composite z-score [4],composite z-score [5],composite z-score [6],composite z-score [7],composite z-score [8],composite z-score [9],composite z-score [10],composite z-score (Albumin (Bos taurus)),composite Z-score [11],composite z-score [12],composite z-score [13],composite z-score [14],composite z-score [15],composite z-score [16],composite z-score (Sam68 (KHDRBS1)),composite z-score [17],composite z-score [18]
CC1(C)OCC(C(O)C2=CCCCC2=O)CO1 (stereo not given),0.198,-0.751,1.07,0.465,-0.927,0.0244,-0.276,-0.158,0.5,1.16,0.157,0.0887 (inactive),0.119,0.148,0.548,0.395,0.697,0.826,0.883,1.01
C=C(/C(=C/C[C@H](OC(C)=O)c1ccc(OCCO)cc1)c1cnc2ccccc2c1)C(C)C,1.41,-1.38,1.06,0.295,-0.184,0.117,-0.0917,-0.243,0.782,0.911,-0.154,-0.229 (inactive),0.0418,-0.146,0.885,0.575,-0.315,1.3,1.2,1.09
O=C1[C@H]2[C@H]3[C@H](O)[C@H](O)CC(=NOC[C@@H](O)COCc4ccco4)[C@H]3CC[C@H]2C(=O)N1c1cccc(Oc2ccccc2)c1,-0.496,0.126,-1.1,-0.876,-0.344,-0.0792,-0.138,-0.0671,0.103,-0.572,0.355,-0.705 (inactive),-0.304,-0.133,0.364,-0.607,0.137,-0.572,-0.573,-0.785
CCN1C(=O)[C@H]2[C@H]3[C@H](O)C=CC(=O)[C@@H]3CC[C@H]2C1=O,0.907,0.305,0.503,0.0903,-0.528,-0.126,-0.13,0.0658,0.694,0.45,-0.338,-0.56 (inactive),0.0519,-0.117,-0.132,-0.177,0.402,0.234,0.587,0.373
O=C1C2=CC[C@H]3C(=O)N(Cc4ccc5c(c4)OCO5)C(=O)[C@H]3[C@H]2[C@H](O)[C@@H]2O[C@H]12,0.631,-0.43,0.341,-0.306,-0.502,-0.0495,-0.346,-0.0381,0.442,0.251,-0.176,0.0248 (inactive),-0.0229,-0.14,-0.0365,-0.142,0.397,0.21,0.529,0.534
COC(=O)[C@H](C)NC(=O)CCC1CC(OC(=O)NCCc2ccc(F)cc2)CC2(CCCC(COC(=O)NCCc3ccc(Cl)cc3)O2)O1 (stereo not given in full),1.29,-0.0845,1.2,0.922,0.232,-0.224,-0.138,-0.299,0.428,0.763,-0.167,0.65 (inactive),0.0573,-0.0261,0.0606,0.925,0.0391,1.07,1.09,0.925
COc1ccc(O[C@H]2C=C[C@@H](c3ccccc3)O[C@@H]2CON=C[C@@H](C)[C@H](OCc2ccccc2)C(C)C)cc1,-0.409,-2,-0.0764,-0.323,-0.434,-0.124,-0.0626,-0.176,-1.24,-0.25,-0.136,-0.236 (inactive),-0.245,-0.198,-0.89,-0.53,-0.419,-1.67,-0.163,-0.409
CN1C(=O)C2C=CC(C(O)c3ccc(I)cc3)N(NC(=O)OC(C)(C)C)C2C1=O (stereo not given),1.41,0.0411,0.0192,0.526,0.202,-0.0165,0.151,1.26,1.4,1.01,0.825,-0.252 (inactive),0.435,0.17,0.719,2.18,0.555,1.31,-0.294,0.898
CCOC(=O)NN=C1C[C@@H](O)[C@@H](O)[C@@H]2[C@@H]3C(=O)N(C4CCCCC4)C(=O)[C@@H]3CC[C@@H]12,0.0883,-0.336,0.342,-0.29,-0.401,-0.0462,-0.341,-0.158,0.109,0.601,0.272,-0.288 (inactive),-0.0598,-0.0534,0.0286,-0.636,1.25,0.39,0.645,0.616
CCCCC(=C=CC[C@H](O)c1ccccc1OCCO)C[C@H](O)COCc1ccccc1,-0.156,-1.92,-0.233,1.22,0.768,-0.124,-0.138,0,1.65,1.04,0.355,2.26 (inactive),-0.0362,-0.147,0.669,0.0513,1.27,-0.0664,-0.632,0.874
CC(C)NC(=O)[C@@H]1c2ccccc2C(=O)N(CC23CC4CC(CC(C4)C2)C3)[C@H]1c1ccc(CO)cc1,1.36,-1.67,0.606,0.324,-0.291,-0.0835,0.439,-0.338,0.774,0.812,0.283,-0.178 (inactive),0.106,-0.125,0.25,1.65,0.397,1.3,0.533,1.08
CC(C)C[C@@H]1NC(=O)[C@H]2C[C@@H](C(=O)NCCCCCCN(C)C)[C@@H](c3cccc(OCCO)c3)N2C1=O,1.24,0.35,1.38,-2.44,-1.26,-0.0792,0.108,-0.216,2.04,1.61,-0.615,2.07 (inactive),0.16,-0.153,0.557,2.81,1.44,1.31,1.47,1.09
